BoNT-A LC inh2 – BoNT/A light chain protease inhibitors, primary screen, biochemical, flow cytometry, MLPCN library. 0.17% of 360,000 active. inhibition, % at 10 µM. multiplex microsphere protease substrate cleavage; also: plate controls were buffer without enzyme for full effect and enzyme alone for no effect
Anthrax LF inh2 – Bacillus anthracis LF protease inhibitors, primary screen, biochemical, multiplex microsphere, MLPCN library. inhibition, % at 10 µM. 0.12% of 360,000 active. AID 588501, 2011. multiplex microsphere protease cleavage assay; also: plate controls were buffer without enzyme for full effect and enzyme alone for no effect
Target sequence (P15917 whole entry, looked up): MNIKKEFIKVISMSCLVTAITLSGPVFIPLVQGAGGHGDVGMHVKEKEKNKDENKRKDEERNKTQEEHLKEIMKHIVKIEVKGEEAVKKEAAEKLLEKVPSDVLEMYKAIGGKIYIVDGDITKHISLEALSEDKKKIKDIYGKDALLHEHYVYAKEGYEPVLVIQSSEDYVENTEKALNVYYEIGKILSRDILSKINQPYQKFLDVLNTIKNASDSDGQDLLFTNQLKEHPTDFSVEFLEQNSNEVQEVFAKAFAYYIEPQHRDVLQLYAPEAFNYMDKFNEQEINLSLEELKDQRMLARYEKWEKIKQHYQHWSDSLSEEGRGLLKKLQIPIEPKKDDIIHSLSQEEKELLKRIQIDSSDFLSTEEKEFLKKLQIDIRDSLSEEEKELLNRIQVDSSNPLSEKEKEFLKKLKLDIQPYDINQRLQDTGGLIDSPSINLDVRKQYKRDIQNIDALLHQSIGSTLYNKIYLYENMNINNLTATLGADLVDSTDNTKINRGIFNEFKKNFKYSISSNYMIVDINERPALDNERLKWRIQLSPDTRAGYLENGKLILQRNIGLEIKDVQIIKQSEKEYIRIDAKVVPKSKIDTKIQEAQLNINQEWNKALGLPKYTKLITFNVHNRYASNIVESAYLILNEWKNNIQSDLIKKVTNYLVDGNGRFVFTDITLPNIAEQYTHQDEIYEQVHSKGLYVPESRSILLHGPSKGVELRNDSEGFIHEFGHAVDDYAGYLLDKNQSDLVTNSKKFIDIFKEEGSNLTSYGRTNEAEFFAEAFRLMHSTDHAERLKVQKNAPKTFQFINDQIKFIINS
BoNT F protease – BoNT/F light chain protease inhibitors, primary screen, biochemical, flow cytometry, MLPCN library | Botulinum neurotoxin type F light chain protease (Clostridium botulinum) | Multiplex microsphere protease cleavage assay | inhibition, % at 10 µM | 0.22% of 360,000 active | AID 588497, 2011; in the data active = inhibition above about 35%, passing the limit was not always enough; inconclusive = no clear call, values can overlap the other calls; also: plate controls were buffer without enzyme for full effect and enzyme alone for no effect
SSB-PriA inh – inhibitors of Klebsiella pneumoniae PriA binding to SSB C-terminal tail, primary screen, biochemical, AlphaScreen | PriA–SSB C-terminal tail interaction (Klebsiella pneumoniae) | AID 1272365, 2023 | 0.6% of 430,000 active | inhibition, % at 33 µM | AlphaScreen SSBct-PriA binding, biotinylated peptide; in the data active = inhibition mostly above about 37%, no sharp cut-off; inactive = mostly below about 20%;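 also: plate controls were negative control peptide for no effect and reference peptide for full effect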
Bead autofluor – compound fluorescence in toxin protease inhibitor counterscreen. fluorescence intensity (concentration not given with the values). 3.1% of 360,000 active. compound autofluorescence counterscreen, microsphere flow cytometry; hits give high values; in the data active = fluorescence intensity above about 16000; inconclusive = no clear call, values can overlap the other calls
Starred values were filed as active, the others as inactive; ? = inconclusive; nt = no result shown. A selection: hits, their analogues and other compounds. The true share with any hit is near 3.1%. Rule as the data show it, unless noted: active = inhibition above about 30%; inconclusive = no clear call, values can overlap the other calls; inactive = below that.

SMILES | BoNT-A LC inh2 | Anthrax LF inh2 | BoNT F protease | SSB-PriA inh | Bead autofluor
NC(=O)c1cc(-c2ccccc2)sc1NC(=O)COc1ccc(Cl)cc1Cl | nt | nt | nt | -10 | nt
O=C(NN=Cc1cccc(OCc2ccccc2)c1)c1cccs1 | nt | nt | nt | -1 | nt
CCOC(=O)c1sc(NS(=O)(=O)c2ccccc2Cl)nc1C | -6 | -1 | -8 | 4 | 26130*
O=C(Cc1cc(=O)[nH]c(SCc2cccc(Cl)c2)n1)NCCC1=CCCCC1 | nt | nt | nt | 40* | nt
O=C(NCc1ccco1)c1cccc(S(=O)(=O)N2CCCC2)c1 | 0 | 7 | 6 | 4 | 3677
CS(=O)(=O)N1CCN(c2ccc([N+](=O)[O-])c(NCCN3CCOCC3)c2)CC1 | -5 | -13 | -13 | -12 | 18351*
O=c1cc(CN2CCN(Cc3ccccc3)CC2)c2cc(Cl)ccc2o1 | 0 | 5 | 24 | 0 | 3887
CNC(=O)C[C@@H]1C(=O)N(Cc2ccccc2)CC1(C)C | 0 | -7 | -3 | nt | 2977
Cc1csc(NN=Cc2ccccn2)n1 | nt | nt | nt | 58* | nt
CCOC(=O)N1CCN(C(=O)C2CCN(S(=O)(=O)c3c(C)cc(C)cc3C)CC2)CC1 | -2 | 2 | -5 | -8 | 16613*
O=C(Cn1cnc2ccccc2c1=O)NCCC(=O)N1CCN(c2ccccc2)CC1 | ? | -5 | 2 | -20 | 22618*
COc1ccc(NC(=O)CSc2nc3sc(C)c(C)c3c(=O)n2Cc2ccco2)cc1 | ? | 2 | 6 | 5 | 21853*
CCOc1ccccc1-n1c(SCC(N)=O)nc2ccccc2c1=O | 1 | 2 | 1 | 5 | 7953
CCc1ccc(S(=O)(=O)/N=C2\C=C(Nc3ccc(C(=O)O)cc3)C(=O)c3ccccc32)cc1 | -1 | -4 | 3 | nt | 4391
Cc1cc(C)cc(OCC(=O)n2nc(C)cc2C)c1 | nt | nt | nt | -1 | nt
Cc1nc2ncnn2c(C)c1CCC(=O)NC(C)c1ccc2c(c1)OCCO2 (stereo unspecified) | -1 | -1 | -1 | -5 | 22862*
CNC(=O)CS(=O)(=O)C1CCN(C(=O)c2ccc3noc(-c4ccccc4)c3c2)CC1 | nt | nt | nt | 9 | nt
NC(=O)CN1CCN(Cc2nc(-c3cccs3)cs2)CC1 | nt | nt | nt | -13 | nt
CC1CCC(NC(=O)C2c3ccccc3C(=O)N2CCCN2CCOCC2)CC1 (stereo unspecified) | ? | -2 | -3 | -12 | 24072*
Cc1nnc(SCC(=O)Nc2nccs2)s1 | 0 | -3 | -2 | -8 | 20118*
CC(C)Cn1c(NCCO)nc2ccccc21 | 1 | -1 | 0 | -15 | 19740*
CC1CCN(S(=O)(=O)c2ccc3[nH]cc(C(=O)NC[C@H]4COc5ccccc5O4)c(=O)c3c2)CC1 | nt | nt | nt | -27 | nt
CC(C)(C)c1ccc(C(=O)Nc2scc(-c3ccc(F)cc3)c2C(=O)O)cc1 | nt | nt | nt | 1 | nt
CCN1C(=O)/C(=C\N2CCN(C)CC2)SC1=S | 0 | 4 | -3 | -3 | 3291
CCCCNC(=O)COC(=O)c1ccc(F)cc1Cl | -1 | -1 | -6 | 2 | 3583
SMILES | BoNT-A LC inh2 | Anthrax LF inh2 | BoNT F protease | SSB-PriA inh | Bead autofluor
CCCCCCN1C=CC(=C/C=C(\C#N)C(=O)OCC)C=C1 | -10 | 0 | -16 | 0 | 24837*
Cc1[nH]c2ccccc2c1/C=C(\C#N)C(=O)NC(C)c1ccccc1 (stereo unspecified) | 3 | -6 | 3 | 3 | 22234*
COc1ccc(NC(=O)CN(C)C(C)C(=O)N2CCCCC2)cc1 (stereo unspecified) | 1 | -3 | 5 | -4 | 21556*
Cc1ccc(C)c2sc(N(C)CC(=O)N3CCN(c4ccccc4O)CC3)nc12 | nt | nt | nt | 12 | nt
CCc1cccc(C)c1NC(=O)c1cc(C)oc1C | 2 | -4 | 0 | -3 | 22641*
Cc1ccc(OCCNc2cc(N3CCN(CCO)CC3)ccc2[N+](=O)[O-])cc1C | -1 | -4 | -3 | 55* | 2437
CCN(Cc1ccccc1)S(=O)(=O)c1ccc(C(=O)N(CCCN(C)C)c2nc3cc4c(cc3s2)OCCO4)cc1 | 1 | -7 | -3 | 47* | 6155
CCCc1cc(=O)[nH]c(-n2nc(C)cc2NC(=O)c2cc3ccccc3o2)n1 | nt | nt | nt | -7 | nt
CCN(C(=O)COC(=O)c1nc(Cl)ccc1Cl)c1c(N)n(Cc2ccccc2)c(=O)[nH]c1=O | 0 | -2 | 2 | 9 | 4034
CCCCCn1c(NS(=O)(=O)c2ccccc2)c(C(=O)OCC)c2nc3ccccc3nc21 | nt | nt | nt | 70* | nt
CCOC(=O)N1CCN(C(=O)COc2ccc(Br)cc2Cl)CC1 | ? | -1 | -2 | -13 | 20543*
CC1(C)Cc2c(sc(NC(=O)c3ccc(S(=O)(=O)N4CCCc5ccccc54)cc3)c2C(N)=O)C(C)(C)N1 | nt | nt | nt | 11 | nt
CC(C)COc1ccc(-c2nnc(-c3ccco3)o2)cc1 | -3 | -2 | -6 | -4 | 17184*
COc1cc(NC(=O)NS(=O)(=O)c2ccc(C)cc2)cc(OC)c1 | ? | -6 | -7 | 9 | 20395*
Nc1c(S(=O)(=O)c2ccccc2)cnc2c(-c3ccc(F)cc3)cnn12 | 4 | -3 | 6 | -11 | 15012
O=C(NCc1cccs1)c1noc2c1CCCCC2 | -3 | -9 | -6 | -3 | 16908*
O=C(C1CN(c2nc3ccc(F)cc3s2)C1)N1CCN(C(=O)C2CCCO2)CC1 (stereo unspecified) | nt | nt | nt | -9 | nt
CC1=C(C(=O)N2CCOCC2)C(c2ccccc2F)C2=C(CC(C)(C)CC2=O)N1 (stereo unspecified) | 2 | -3 | 2 | -9 | 19197*
COc1ccc(CN2CCOCC2)cc1OC | -1 | -4 | -5 | -5 | 3218
Cc1ccc2nc(NC(=O)CN3CCC(c4nnc(C)s4)CC3)sc2c1 | nt | nt | nt | 3 | nt
CCN(CC)c1nc(Nc2ccccc2)nc(Oc2ccc(C(=O)OC)cc2)n1 | -1 | -6 | -13 | -13 | 8534
O=C(CCNc1ccc(Cc2ccncc2)cc1)c1ccc([N+](=O)[O-])cc1 | -1 | -2 | -12 | 47* | 2305
NC(=O)CSc1nnc(-c2cnccn2)n1-c1ccccc1 | 0 | -1 | -1 | -16 | 2835
CCNC(=S)N/N=C/c1ccc(OCCOc2ccccc2C)cc1 | 1 | 4 | -1 | nt | 23540*
CCC1CCc2c(sc3c2C(=O)NC(c2ccccn2)N3)C1 (stereo unspecified) | nt | nt | nt | 45 | nt
COC(=O)c1ccccc1NC(=O)Nc1cc(C)ccn1 | 0 | -1 | 0 | -5 | 2026
CCCNC(=S)NNC(=O)c1cc(C2CC2)nc2ccccc12 | 0 | 2 | -1 | 3 | 5886
CCCCn1c(SCC(N)=O)nc2c(sc3ccccc32)c1=O | 0 | 1 | -7 | 2 | 4154
CCCN1CN(Cc2ccccc2)CC2=C1CC(C)(C)CC2=O | 0 | 4 | -2 | -15 | 6460
